From PubChem BioAssay (NCATS)
Results filed as inconclusive are left out. Calls of active or inactive are those of the source. Unless noted, calls come from the whole dose curve; as a rule, active = well fitted curve in the direction sought with a large enough effect; inconclusive = small, poorly fitted or top-dose-only effect, or another doubt; inactive = no such curve, though single readings can be large; an effect the other way counts as inactive or inconclusive.

Key:
[1] = biological target: Luciferin 4-monooxygenase (Photinus pyralis) (UniProt P08659); assay: Biochemical firefly luciferase enzyme assay for NPC (AID 624030);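 note: purified P. pyralis luciferase at 10 nM with luciferin and ATP substrate; 0% = DMSO and -100% = full luciferase inhibition by PTC124 control; nearly all actives have a fitted effect of over 70% in size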
Method in brief: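 Purified P. pyralis luciferase at 10 nM in 50 mM Tris Acetate (final), luminescence read within 5 minutes of enzyme addition to compounds. Activity normalised to PTC124 versus DMSO; concentration-response curves classed by r2, magnitude and activity.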

[2] = S16 Schwann cell PMP22 intronic element firefly luciferase assay (AID 624032); note: nearly all actives have a fitted effect of over 30% in size; note: potency is the fitted concentration of half-maximal effect
Method in brief: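 Rat S16 Schwann cells stably carrying firefly luciferase driven by a PMP22 intronic element, in 10% FBS, treated 24 h at 37 C. ONE-Glo luminescence normalized to PTC124 control and DMSO (0%); curves classed by r2, magnitude and activity.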

[3] = S16 Schwann cell PMP22 intronic element beta-lactamase assay (AID 624044; calls by dose curve;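 note: 0% = DMSO and -100% = potassium clavulanate positive control; nearly all actives have a fitted effect of over 15% in size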); settings: S16 rat Schwann cells, PMP22 element beta-lactamase FRET, 24 h; ratio activity, negative = inhibition: at 38.3 µM (top of the series) unless noted
Method in brief: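 Rat S16 Schwann cells with beta-Lac driven by a PMP22 intronic element, compound-treated 24 h at 37 °C. LiveBLAzer FRET B/G read: 460 nm normalized to potassium clavulanate vs DMSO; 535 nm FRET as viability; concentration-effect curves classified.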

[4] = test system: 3D7; assay: qHTS profiling for inhibitors of Plasmodium falciparum proliferation (AID 504749); note: nearly all actives have a fitted effect of over 60% in size; note: potency is the fitted concentration of half-maximal effect;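 for activity, negative = inhibition: 0% = DMSO vehicle and full inhibition = artemisinin control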; settings: P. falciparum in erythrocytes, SYBR Green DNA, 72 h; series mostly up to 28.7 µM
Method in brief: (§1)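 Readout was DNA-dye fluorescence from lysed cultures, ex 485/em 535 nm. Parasitized red cells had grown 72 h with compound; data scaled between 0.29 uM artemisinin and DMSO wells and corrected using vehicle-only plates.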

[5] = test system: ATS95; assay: as above; settings: P. falciparum in erythrocytes, SYBR Green DNA, 72 h; series mostly up to 28.7 µM
Method in brief: as §1

[6] = test system: C2A; assay: as above; settings: P. falciparum in erythrocytes, SYBR Green DNA, 72 h; series mostly up to 28.7 µM
Method in brief: as §1

[7] = test system: CP185; assay: as above; settings: P. falciparum in erythrocytes, SYBR Green DNA, 72 h; series mostly up to 28.7 µM
Method in brief: as §1

[8] = test system: CP192; assay: as above; settings: P. falciparum in erythrocytes, SYBR Green DNA, 72 h; series mostly up to 28.7 µM
Method in brief: as §1

[9] = test system: CP238; assay: as above; settings: P. falciparum in erythrocytes, SYBR Green DNA, 72 h; series mostly up to 28.7 µM
Method in brief: as §1

[10] = test system: CP266; assay: as above; settings: P. falciparum in erythrocytes, SYBR Green DNA, 72 h; series mostly up to 12.8 µM
Method in brief: as §1

[11] = test system: CP269; assay: as above; settings: P. falciparum in erythrocytes, SYBR Green DNA, 72 h; series mostly up to 28.7 µM
Method in brief: as §1

[12] = test system: CP286; assay: as above; settings: P. falciparum in erythrocytes, SYBR Green DNA, 72 h; series mostly up to 28.7 µM
Method in brief: as §1

[13] = test system: CP305; assay: as above; settings: P. falciparum in erythrocytes, SYBR Green DNA, 72 h; series mostly up to 28.7 µM
Method in brief: as §1

[14] = test system: DIV30; assay: as above; settings: P. falciparum in erythrocytes, SYBR Green DNA, 72 h; series mostly up to 28.7 µM
Method in brief: as §1

[15] = test system: ECU; assay: as above; settings: P. falciparum in erythrocytes, SYBR Green DNA, 72 h; series mostly up to 28.7 µM
Method in brief: as §1

[16] = test system: FAB9; assay: as above; settings: P. falciparum in erythrocytes, SYBR Green DNA, 72 h; series mostly up to 28.7 µM
Method in brief: as §1

[17] = test system: P93_24; assay: as above; settings: P. falciparum in erythrocytes, SYBR Green DNA, 72 h; series mostly up to 28.7 µM
Method in brief: as §1

[18] = test system: PAD; assay: as above; settings: P. falciparum in erythrocytes, SYBR Green DNA, 72 h; series mostly up to 28.7 µM
Method in brief: as §1

[19] = test system: PC49; assay: as above; settings: P. falciparum in erythrocytes, SYBR Green DNA, 72 h; series mostly up to 28.7 µM
Method in brief: as §1

[20] = test system: TAB109; assay: as above; settings: P. falciparum in erythrocytes, SYBR Green DNA, 72 h; series mostly up to 12.8 µM
Method in brief: as §1

Chain of Luciferin 4-monooxygenase (Photinus pyralis) (P08659 whole entry, looked up): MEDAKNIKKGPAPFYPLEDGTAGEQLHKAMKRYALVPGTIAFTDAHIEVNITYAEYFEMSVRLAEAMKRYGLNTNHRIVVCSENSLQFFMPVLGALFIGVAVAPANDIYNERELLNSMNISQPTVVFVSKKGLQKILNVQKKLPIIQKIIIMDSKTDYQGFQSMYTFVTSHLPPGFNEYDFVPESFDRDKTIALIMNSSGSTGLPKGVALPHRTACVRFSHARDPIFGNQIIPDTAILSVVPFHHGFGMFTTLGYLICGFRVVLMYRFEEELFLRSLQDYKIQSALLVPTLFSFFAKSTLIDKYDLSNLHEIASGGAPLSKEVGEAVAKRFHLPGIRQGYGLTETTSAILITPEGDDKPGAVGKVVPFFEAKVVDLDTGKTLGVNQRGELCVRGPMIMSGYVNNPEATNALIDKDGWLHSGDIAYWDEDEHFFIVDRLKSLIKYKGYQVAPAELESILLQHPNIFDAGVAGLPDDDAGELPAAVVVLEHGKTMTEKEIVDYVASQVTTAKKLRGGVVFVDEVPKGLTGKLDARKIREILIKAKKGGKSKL

NCC[C@H](O)C(=O)N[C@H]1C[C@@H](N)[C@@H](O[C@H]2O[C@@H](CN)[C@@H](O)[C@@H](O)[C@@H]2N)[C@@H](O[C@H]2O[C@@H](CO)[C@@H](O)[C@@H]2O)[C@@H]1O
inactive: Potency [1] | Potency [2] | Potency [3] | Potency [4] | Potency [5] | Potency [6] | Potency [7] | Potency [8] | Potency [9] | Potency [10] | Potency [11] | Potency [12] | Potency [13] | Potency [14] | Potency [15] | Potency [16] | Potency [17] | Potency [18] | Potency [19] | Potency [20]

C[C@H]1CN(C2CCC(C#N)(c3ccc(F)cc3)CC2)CC[C@@]1(C(=O)O)c1ccccc1 (stereo not given in full)
inactive: Potency [1] | Potency [2] | Potency [3] | Potency [4] | Potency [5] | Potency [6] | Potency [7] | Potency [8] | Potency [9] | Potency [10] | Potency [11] | Potency [12] | Potency [13] | Potency [14] | Potency [15] | Potency [16] | Potency [17] | Potency [18] | Potency [19] | Potency [20]

CC(C)c1c(CN(C)[C@@H](C)Cc2ccccc2)n(C)n(-c2ccccc2)c1=O
inactive: Potency [1] | Potency [2] | Potency [4] | Potency [5] | Potency [6] | Potency [7] | Potency [8] | Potency [9] | Potency [10] | Potency [11] | Potency [12] | Potency [13] | Potency [14] | Potency [15] | Potency [16] | Potency [17] | Potency [18] | Potency [19] | Potency [20]
active: ratio activity, negative = inhibition [3] -8.16% [at 17.1 µM]

C[N+]1(C)[C@@H]2CC[C@H]1CC(OC(=O)[C@@H](CO)c1ccccc1)C2 (stereo not given in full)
inactive: Potency [1] | Potency [2] | Potency [3] | Potency [4] | Potency [5] | Potency [6] | Potency [7] | Potency [8] | Potency [9] | Potency [10] | Potency [11] | Potency [12] | Potency [13] | Potency [14] | Potency [15] | Potency [16] | Potency [17] | Potency [18] | Potency [19] | Potency [20]

C[N+]1([O-])[C@@H]2CC[C@H]1CC(OC(=O)[C@@H](CO)c1ccccc1)C2 (stereo not given in full)
inactive: Potency [1] | Potency [2] | Potency [3] | Potency [4] | Potency [5] | Potency [6] | Potency [7] | Potency [8] | Potency [9] | Potency [10] | Potency [11] | Potency [12] | Potency [13] | Potency [14] | Potency [15] | Potency [16] | Potency [17] | Potency [18] | Potency [19] | Potency [20]

CC[C@]1(c2cccc(O)c2)CCCCN(C)C1
inactive: Potency [1] | Potency [2] | Potency [3] | Potency [4] | Potency [6] | Potency [10] | Potency [12] | Potency [15] | Potency [16] | Potency [17] | Potency [19] | Potency [20]

C#CCN(C)[C@@H](C)Cc1ccccc1
inactive: Potency [1] | Potency [2] | Potency [3] | Potency [4] | Potency [5] | Potency [6] | Potency [7] | Potency [8] | Potency [9] | Potency [10] | Potency [11] | Potency [12] | Potency [13] | Potency [14] | Potency [15] | Potency [16] | Potency [17] | Potency [18] | Potency [19]

CN(C)C(=O)Oc1cc(OC(=O)N(C)C)cc([C@@H](O)CNC(C)(C)C)c1
inactive: Potency [1] | Potency [2] | Potency [3] | Potency [4] | Potency [5] | Potency [6] | Potency [7] | Potency [8] | Potency [9] | Potency [10] | Potency [11] | Potency [12] | Potency [13] | Potency [14] | Potency [15] | Potency [16] | Potency [17] | Potency [18] | Potency [19] | Potency [20]

CC(=O)OCC(=O)[C@@H]1CC[C@H]2[C@H]3CC[C@H]4C[C@@H](O)CC[C@]4(C)[C@@H]3C(=O)C[C@@]12C
inactive: Potency [1] | Potency [2] | Potency [3] | Potency [4] | Potency [5] | Potency [6] | Potency [7] | Potency [8] | Potency [9] | Potency [10] | Potency [11] | Potency [12] | Potency [13] | Potency [14] | Potency [15] | Potency [16] | Potency [17] | Potency [18] | Potency [19] | Potency [20]

C[C@H](N)[C@@H](O)c1ccccc1
inactive: Potency [1] | Potency [2] | Potency [3] | Potency [4] | Potency [5] | Potency [6] | Potency [7] | Potency [8] | Potency [9] | Potency [10] | Potency [11] | Potency [12] | Potency [13] | Potency [14] | Potency [15] | Potency [16] | Potency [17] | Potency [18] | Potency [19] | Potency [20]

CCN[C@]1(c2cccs2)CCCCC1=O
inactive: Potency [1] | Potency [2] | Potency [3] | Potency [4] | Potency [5] | Potency [6] | Potency [7] | Potency [8] | Potency [9] | Potency [10] | Potency [11] | Potency [12] | Potency [13] | Potency [14] | Potency [15] | Potency [16] | Potency [17] | Potency [18] | Potency [19] | Potency [20]

CN(C)[C@@H]1C(=O)C(C(N)=O)=C(O)[C@]2(O)C(=O)C3=C(O)c4c(O)ccc(Cl)c4[C@](C)(O)[C@H]3C[C@@H]12
inactive: Potency [1] | Potency [2] | Potency [3] | Potency [4] | Potency [5] | Potency [6] | Potency [7] | Potency [8] | Potency [9] | Potency [10] | Potency [11] | Potency [12] | Potency [13] | Potency [14] | Potency [15] | Potency [16] | Potency [17] | Potency [18] | Potency [19] | Potency [20]

C[C@H](NC(C)(C)C)C(=O)c1cccc(Cl)c1
inactive: Potency [1] | Potency [2] | Potency [3] | Potency [4] | Potency [5] | Potency [6] | Potency [7] | Potency [8] | Potency [9] | Potency [10] | Potency [11] | Potency [12] | Potency [13] | Potency [14] | Potency [15] | Potency [16] | Potency [17] | Potency [18] | Potency [19] | Potency [20]

COc1ccc2c(c1OC)CN1CCc3cc4c(cc3[C@H]1C2)OCO4
inactive: Potency [1] | Potency [2] | Potency [3]
active: Potency [5] 2.51 µM | Potency [6] 2.24 µM | Potency [7] 2.51 µM | Potency [8] 2.03 µM | Potency [9] 3.55 µM | Potency [11] 2.03 µM | Potency [13] 2.28 µM | Potency [14] 2.56 µM | Potency [16] 3.16 µM | Potency [17] 2.51 µM | Potency [18] 3.16 µM | Potency [20] 2.24 µM

C[C@@]12CC[C@H]3[C@@H](CC[C@@H]4C[C@H]5S[C@H]5C[C@]43C)[C@H]1CC[C@H]2O
inactive: Potency [1] | Potency [3] | Potency [4] | Potency [5] | Potency [6] | Potency [7] | Potency [8] | Potency [9] | Potency [10] | Potency [11] | Potency [12] | Potency [13] | Potency [14] | Potency [15] | Potency [16] | Potency [17] | Potency [18] | Potency [19] | Potency [20]
active: Potency [2] 7.75 µM

N[C@H]1C[C@H]1c1ccccc1
inactive: Potency [1] | Potency [2] | Potency [3] | Potency [4] | Potency [5] | Potency [6] | Potency [7] | Potency [8] | Potency [9] | Potency [10] | Potency [11] | Potency [12] | Potency [13] | Potency [14] | Potency [15] | Potency [16] | Potency [17] | Potency [18] | Potency [19] | Potency [20]

C[C@@]12CCC(=O)C=C1C=C[C@H]1[C@H]3CC[C@](O)(CCC(=O)O)[C@]3(C)CC[C@@H]12
inactive: Potency [1] | Potency [2] | Potency [3] | Potency [4] | Potency [5] | Potency [6] | Potency [7] | Potency [8] | Potency [9] | Potency [10] | Potency [11] | Potency [12] | Potency [13] | Potency [14] | Potency [15] | Potency [16] | Potency [18] | Potency [19] | Potency [20]
